The results in this text go back to article PMC4336329 (PLoS ONE, 2015).

Molecules are shown by their SMILES. In all, about 310,000 compounds went through this assay and about 14,000 (4.5%) showed an effect of 50% or more. Effects have a minus sign here. Many of the other results were omitted from the sample, so strong results are more common in it than they were.
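Further: peak tail current of the secondary pulse compared with the same well before compound.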

human ether-à-go-go-related gene (hERG) potassium channel, sequence (Q12809 whole entry, looked up): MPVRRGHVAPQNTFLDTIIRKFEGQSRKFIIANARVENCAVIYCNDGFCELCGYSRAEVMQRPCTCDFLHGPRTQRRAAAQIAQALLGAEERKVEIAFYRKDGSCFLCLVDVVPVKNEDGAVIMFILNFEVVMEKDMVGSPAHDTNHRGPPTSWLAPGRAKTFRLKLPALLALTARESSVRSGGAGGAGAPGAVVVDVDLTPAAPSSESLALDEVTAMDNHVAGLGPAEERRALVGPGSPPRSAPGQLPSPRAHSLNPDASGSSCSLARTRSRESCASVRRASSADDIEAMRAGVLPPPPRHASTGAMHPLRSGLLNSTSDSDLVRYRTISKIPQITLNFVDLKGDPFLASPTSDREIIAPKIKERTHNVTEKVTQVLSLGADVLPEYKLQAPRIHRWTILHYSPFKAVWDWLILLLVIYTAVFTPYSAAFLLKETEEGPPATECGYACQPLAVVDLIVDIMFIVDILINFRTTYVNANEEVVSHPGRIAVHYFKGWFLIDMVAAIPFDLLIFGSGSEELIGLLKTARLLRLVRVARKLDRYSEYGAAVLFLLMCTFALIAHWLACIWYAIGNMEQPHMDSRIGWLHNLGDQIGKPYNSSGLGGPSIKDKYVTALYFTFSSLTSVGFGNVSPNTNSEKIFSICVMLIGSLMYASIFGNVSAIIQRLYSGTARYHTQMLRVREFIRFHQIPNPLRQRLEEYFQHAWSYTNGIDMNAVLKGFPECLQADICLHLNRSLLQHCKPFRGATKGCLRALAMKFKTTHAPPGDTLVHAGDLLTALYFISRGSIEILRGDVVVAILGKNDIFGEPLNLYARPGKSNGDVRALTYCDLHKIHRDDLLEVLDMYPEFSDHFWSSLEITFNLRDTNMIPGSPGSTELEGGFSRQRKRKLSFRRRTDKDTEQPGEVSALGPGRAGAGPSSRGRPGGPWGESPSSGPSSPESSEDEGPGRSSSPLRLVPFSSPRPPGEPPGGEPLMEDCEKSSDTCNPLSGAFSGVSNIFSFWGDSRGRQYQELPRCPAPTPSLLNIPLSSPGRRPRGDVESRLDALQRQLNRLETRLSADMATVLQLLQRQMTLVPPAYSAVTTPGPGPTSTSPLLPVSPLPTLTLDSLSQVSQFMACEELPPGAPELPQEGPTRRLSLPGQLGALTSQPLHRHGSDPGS

The experiment concerns the target human ether-à-go-go-related gene (hERG) potassium channel (human, UniProt Q12809). Kind of experiment: primary screen, population patch clamp on CHO cells stably expressing hERG; higher = less effect of the substance.
Consider `COc1ccc(OC)c(S(=O)(=O)Oc2ccc(N)c3ccccc23)c1`, for which the “hERG current change (%, negative = inhibition) at 10uM” value is given as 7.83%.
Then `CCOC(=O)CSc1nc2sc3c(c2c(=O)n1-c1ccc(OC)cc1)CCN(C)C3`, with -5.76%; and `O=C(O)C1CCN(S(=O)(=O)c2ccc(Oc3ccccc3)cc2)CC1`, with 17.8%.
The result for `O=C(Nc1ccc(F)cc1)Nc1cc(S(=O)(=O)N2CCOCC2)ccc1N1CCCC1` reads -97.4%; that for `Cc1ccccc1NC(=O)Cc1nnc(N)s1`, 11.3%.
Take `Cc1c(C(=O)OCC(=O)N(C)Cc2ccccc2)oc2ccccc12`: the “hERG current change (%, negative = inhibition) at 10uM” value is given as -29.4%.
As to `Cc1ccc(Cn2c(CN3CCN(C(=O)c4ccco4)CC3)nc3c2c(=O)n(C)c(=O)n3C)cc1`, the “hERG current change (%, negative = inhibition) at 10uM” value is on record as -54.2%.
Then `COc1ccc(CNC(=O)C/C(C)=N/NC(=O)Cc2ccc(OC)cc2)cc1`, with 3.39%; and `COc1ccc(NC(=O)CN2CCN(CC(=O)Nc3ccccc3Cl)CC2)cc1`, with -74.1%.
Take `O=C(Nc1cc(S(=O)(=O)N2CCOCC2)ccc1N1CCOCC1)c1cn2ccccc2n1`: the “hERG current change (%, negative = inhibition) at 10uM” value was -52.3%.
The result for `COc1cc(OC)c2c(-c3ccccc3)cc(=O)oc2c1C(CCN1CCCCC1)c1ccc(N(C)C)cc1` (centres unmarked) reads -25%; that for `CCn1cc(C(=O)NCCCOC)c(=O)c2cc(S(=O)(=O)N(C)C)ccc21`, 14.3%.
Then `Nc1nc(-c2ccco2)nn1C(=O)CCc1ccccc1`, with -0.902%; and `O=C(NC1CCSc2ccccc21)c1cc([N+](=O)[O-])ccc1N1CCOCC1` (centres unmarked), with -57.8%.
On to `O=[N+]([O-])c1ccc(C2=Nn3cnnc3SC2)cc1`, for which the “hERG current change (%, negative = inhibition) at 10uM” value is -62.2%.
As for `COCCNc1c([N+](=O)[O-])c(=O)n(-c2ccccc2)c2ccccc12`, the “hERG current change (%, negative = inhibition) at 10uM” value is -25.2%.
`O=C1c2ccccc2C(=O)N1n1cccc1`: the “hERG current change (%, negative = inhibition) at 10uM” value was 8.7%.
Regarding `O=C(c1cc(COc2cccc(C(F)(F)F)c2)on1)N1CCC(c2ccccc2)CC1`, the “hERG current change (%, negative = inhibition) at 10uM” value was 6.79%.
Take `O=C(O)CC1(CC(=O)NCc2ccc(Cl)cc2)CCCCC1`: the “hERG current change (%, negative = inhibition) at 10uM” value was 8.75%.
As to `CCN(CC)CCSc1nc2ccccc2c(=S)n1-c1ccccc1.Cl`, the “hERG current change (%, negative = inhibition) at 10uM” value is -51.9%.
The result for `COc1ccccc1S(=O)(=O)Cc1ccc(C(=O)NCCN2CCCC2)o1` reads -8.12%; that for `CCCCn1c(NC(=O)c2ccco2)c(C(=O)OCC)c2nc3ccccc3nc21`, -42.1%.
Then `COc1cc(C(=O)N2CCC(c3nc(-c4cccnc4)no3)CC2)cc(OC)c1OC`, with -8.08%; and `CN1CCN(c2oc(COc3ccc(-c4ccccc4)cc3)nc2C#N)CC1`, with -19%.
In the case of `Cc1ccc2oc(=O)cc(CN3CCC(C)CC3)c2c1`, the “hERG current change (%, negative = inhibition) at 10uM” value stood at 10.8%.
As to `COc1cc(/C=N/NC(=O)CSc2n[nH]c(=O)[nH]c2=O)cc(OC)c1O`, the “hERG current change (%, negative = inhibition) at 10uM” value is 28.8%.
The result for `Cc1ccc(C(=O)N2CCC(C)CC2)cc1C` reads 8.09%; that for `CN(C)c1nc(N(C)C)nc(N(C#N)CCOc2ccccc2)n1`, -4.58%.
For `Cc1cccc(C)c1OCc1cc(C(=O)N(C)Cc2nc3ccccc3[nH]2)no1`, the “hERG current change (%, negative = inhibition) at 10uM” value was -70.6%.
